Measurements as given in PubChem BioAssay (NCATS).
Results filed as inconclusive are left out. Where a call stands in place of a potency, no number is given. Activity calls are given as the source filed them. Calls follow the shape of the dose curve; as a rule, active = well fitted inhibition curve with a large enough effect; inconclusive = small, poorly fitted or top-dose-only effect; inactive = flat fitted curve, though single readings scatter.

What follows are molecules tested against Calcium and integrin-binding protein 1 (Homo sapiens) (UniProt Q99828) (assay: Primary qHTS for Identification of Calcium Integrin Binding Protein 1 (CIB1) Competitor (AID 1508620)). Conditions: CIB1-GST / FITC-alphaIIb peptide fluorescence polarization; series mostly up to 114 µM.
Sequence of Calcium and integrin-binding protein 1 (Homo sapiens) (Q99828 whole entry, looked up): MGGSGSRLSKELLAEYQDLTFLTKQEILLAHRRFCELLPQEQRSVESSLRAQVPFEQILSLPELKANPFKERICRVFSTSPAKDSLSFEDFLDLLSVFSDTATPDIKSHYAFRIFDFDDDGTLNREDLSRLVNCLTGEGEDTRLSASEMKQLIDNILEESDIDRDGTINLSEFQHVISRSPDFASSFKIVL
In short: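 Fluorescence polarization competition: GST-tagged CIB1 (1 uM final) preincubated with compound 15 min at room temperature, then FITC-labelled alphaIIb peptide (100 nM final) added. After 15 min at room temperature, polarization read at Ex 480/Em 540.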
Potency is read from the fitted curve at half-maximal effect.

Row | Compound | Potency
1 | COC(=O)c1cc2c(C(F)(F)F)cc(-c3ccccc3)cc2n1O | inactive
2 | Cc1c(OCc2cccc(-c3ccc(C(=O)O)cc3)c2)cc2c(c1C)C(=O)C(C1CCCC1)C2 (configuration not stated) | inactive
3 | CO[C@@H]1CC(OC2CCC3(C)C(CCC45CCC(C6=CC(=O)OC6)C(C)(CCC43)C5=O)C2)O[C@H](C)[C@@H]1O[C@@H]1O[C@H](CO[C@@H]2O[C@H](CO)[C@@H](O)[C@H](O)[C@H]2O)[C@@H](O)[C@H](O)[C@H]1O (some centres not stated) | inactive
4 | C/C=C(\C)C(=O)O[C@H]1C=C(CO)C(=O)[C@H](OC(C)=O)[C@H]1C(C)C | inactive
5 | CC[C@H]1OC(=O)[C@H](C)[C@@H](O[C@H]2C[C@@](C)(OC)[C@@H](O)[C@H](C)O2)[C@H](C)[C@@H](O[C@H]2O[C@H](C)C[C@H](N(C)C)[C@H]2O)[C@](C)(O)C[C@@H](C)C(=O)[C@H](C)[C@@H](O)[C@]1(C)O | inactive
6 | COc1cc2c(cc1NS(=O)(=O)c1ccc(Br)cc1C)n(C)c(=O)n2C | inactive
7 | CC[C@H](C)/C=C(C)/C=C/C1=CC2=CC(=O)[C@]3(C)OC(=O)[C@@H](C(C)=O)[C@@H]3C2=CO1 | inactive
8 | CC1CCCC[C@H]2C(=O)C=C[C@H](O)[C@@H]2CC(=O)O1 (some centres not stated) | 28.2 µM (active)
9 | O=C(Nc1ccc(-n2nc(C(F)(F)F)cc2C(F)(F)F)cc1)c1ccncc1F | inactive
10 | c1ccc(-c2cnn3cc(-c4ccc(OCCN5CCOCC5)cc4)cnc23)cc1 | inactive
11 | CC(=O)Nc1cccc(-c2csc(Nc3cc(C)ccn3)n2)c1 | inactive
12 | NS(=O)(=O)c1ccc(NC(=O)Nc2ccc(F)cc2)cc1 | inactive
